# Assay results reported in PubChem BioAssay (NCATS).
# Records with an inconclusive call do not appear. A call without a number means that no potency is given here. Calls of active or inactive are those of the source. Unless noted, calls follow the shape of the dose curve; as a rule, active = well fitted curve in the direction sought with a large enough effect; inconclusive = small, poorly fitted or top-dose-only effect, or another doubt; inactive = no such curve, though single readings can be large; an effect the other way counts as inactive or inconclusive.
# Experiments:
# [1] = Inducers of the Endoplasmic Reticulum Stress Response (ERSR) in human glioma: Validation (AID 504836)
# Summary of the method: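 ERSR induction read as luciferase luminescence (Bright-Glo, 10 min at room temperature) in stably transfected human U87-MG glioma cells exposed to compounds for 16 h, using GRP78 as sensor.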
# [2] = Validation screen for small molecules that induce genotoxicity in human embryonic kidney (HEK293T) cells expressing luciferase-tagged ELG1 (AID 493106)
# Summary of the method: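 Luminescence from an ELG1-luciferase fusion serves as the read-out, rising when genetic stress elevates ELG1 protein. HEK293T reporter cells (2,000 per well) received 23 nL compound, incubated 16 hr at 37 °C, then ONE-Glo for 30 min at room temperature.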
# [3] = molecular target: ATPase family AAA domain-containing protein 5 (Homo sapiens) (UniProt Q96QE3); assay: Validation screen for small molecules that inhibit ELG1-dependent DNA repair in human embryonic kidney (HEK293T) cells expressing luciferase-tagged ELG1 (AID 493107); also: nearly all actives have a fitted effect of over 70% in size; also: potency is read from the fitted curve at half-maximal effect
# Summary of the method: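 Luminescence from ONE-Glo, developed 30 min at room temperature, served as read-out of ELG1-luciferase levels. Beforehand, reporter HEK293T cells received 5-fluorouridine plus test compound for 16 hr at 37 °C.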
# [4] = molecular target: Thyrotropin-releasing hormone receptor (Homo sapiens) (UniProt P34981); assay: qHTS for Small Molecule Agonists and Allosteric Enhancers of Human TRH Receptor: Validation Screen for Agonists (AID 493127;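 active = calcium activation more than 3 SD above the typical response in the agonist read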;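 also: intracellular calcium rise by fluo-8 fluorescence before TRH EC20 addition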); details: TRH receptor agonist cell assay; at 2 µM; stronger effect = higher value
# Summary of the method: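 Cells 2000/well, 10% FCS, 18 h 33.5C/5% CO2 → fluo-8 Ca dye, RT 30 min–1.5 h → FDSS baseline 10 × 1 s → compound added → 230 cycles (1 s/cycle) agonist mode. TRH controls.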
# [5] = Nrf2 qHTS screen for inhibitors: Validation (AID 493153; active = well fitted inhibition curve with a large enough effect in the main read-out, with a control signal flat, not every such curve was filed as active); details: viability change: measured here: cytotoxicity max response
# Summary of the method: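 Luminescence from an ARE-firefly luciferase reporter in A549 cells gives Nrf2 inhibition; an earlier CellTiter-Fluor fluorescent read flags cytotoxicity. Cells in 5% FBS OPTI-MEM received compound dilution series for 18-24 h at 37°C.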
# [6] = qHTS for Inhibitors of Cell Surface uPA Generation: Validation Assay (AID 493164)
# Summary of the method: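 RAW 264.7 cells (4000/well) were plated overnight, then exposed for 18 h at 37 C, 5% CO2 to compounds in a 7-point 1:5 titration (2.45 nM–38.3 uM final). Intracellular ATP was read by ATP-Lite luminescence.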
# [7] = molecular target: Galactokinase (Homo sapiens) (UniProt P51570); assay: qHTS Validation Assay for Inhibitors of Human Galactokinase (GALK) (AID 493189)
# Summary of the method: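 Compounds were pin-transferred into ATP buffer, then GALK-galactose mix was added (final 5 nM enzyme, 100 uM galactose, 35 uM ATP). After 1 h at room temperature, remaining ATP was measured luminescently.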
# [8] = Validation screen for small molecules that induce DNA re-replication in SW480 colon adenocarcinoma cells (AID 504364)
# Summary of the method: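 250 cells/well; compound pinned in; 48 hr, 37 C, 5% CO2; Hoechst added, 40 min; nuclear fluorescence imaged, 405 ex / 500-530 em; re-replication scored as increase in high-intensity nuclei.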
# [9] = molecular target: Peptidyl-prolyl cis-trans isomerase NIMA-interacting 1 (Homo sapiens) (UniProt Q13526); assay: qHTS Validation Assay to Find Inhibitors of Pin1 (AID 504536; active = well fitted inhibition curve with a large enough effect in the polarisation, with a control signal flat, not every such curve was filed as active; the % refers to the polarisation)
# Summary of the method: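 Fluorescence polarization competition: compounds (titration) displace HiFluor-488-labeled Pin1-1b peptide from Pin1 (0.3 uM final) in pH 7.5 HEPES buffer with DTT, 10 min at room temperature; %Activity normalized to no-enzyme wells, curves fitted.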
# [10] = molecular target: Phosphoglycerate kinase, glycosomal (Trypanosoma brucei brucei) (UniProt P07378); assay: qHTS Validation Assay to Find Inhibitors of Phosphoglycerate Kinase (AID 504547)
# Summary of the method: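 Inhibition of the enzyme is judged by a Kinase-Glo Plus luminescent signal following a one-hour incubation at room temperature. Because 1,3-BPG is unstable, it is made in situ by GAPDH at 100nM final; no-PGK wells define the baseline.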
# [11] = molecular target: phosphoglycerate mutase (Leishmania major) (UniProt Q4Q090); assay: qHTS Validation Assay to Find Inhibitors of Phosphoglycerate Mutase (AID 504548); also: series mostly up to about 58 µM
# Summary of the method: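 Lm PGAM at 1.25 nM final with substrate in 100 mM TEA pH 7.6, 5 mM MgCl2, 0.01% Tween-20; 45 min at room temperature. Kinase-GloPlus added, 10 min, end-point luminescence read.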
# [12] = qHTS for Inhibitors of ATXN expression: Validation of Cytotoxic Assay (AID 588349)
# Summary of the method: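 Read-out: ATP-based luminescence (CellTiter Glo) reflecting viability of HEK293 cells after 72 hr incubation at 37 degrees C with a concentration series of each compound.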
# [13] = qHTS for Inhibitors of ATXN expression: Validation (AID 588378); also: nearly all actives have a fitted effect of over 75% in size; also: potency is read from the fitted curve at half-maximal effect
# Summary of the method: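 Validation of ATXN2 expression inhibitors uses a cell-based luciferase fusion reporter in HEK293 cells, with 24 h compound exposure and paired viability (fluorescence) and reporter (luminescence) end-point reads.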
# [14] = molecular target: Ubiquitin carboxyl-terminal hydrolase 1 (Homo sapiens) (UniProt O94782); assay: Inhibitors of USP1/UAF1: Pilot qHTS (AID 504865);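 also: rhodamine fluorescence freed from ubiquitin-rhodamine substrate followed over time; top concentration of the series differs between compounds; nearly all actives have a fitted effect of over 35% in size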
# Summary of the method: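 Kinetic fluorescence assay: 1nM USP1/UAF1, 15 min compound preincubation, then 150nM Ub-Rho; 480/540 nm.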
# [15] = molecular target: Estrogen receptor (Homo sapiens) (UniProt P03372); assay: qHTS assay for small molecule antagonists of estrogen receptor alpha signaling (AID 588513; active = well fitted curve in the direction sought with a large enough effect in the signal ratio, with a control signal flat, not every such curve was filed as active; the % refers to the signal ratio)
# Summary of the method: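 Cells were plated at 5000/well and incubated 4 h at 37 C. Compounds were added as 1:2 dilution series, duplicates. 17-beta-estradiol (0.5nM final) was added for 18 h before CCF4 detection.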
# [16] = molecular target: DNA dC->dU-editing enzyme APOBEC-3G (Homo sapiens) (UniProt Q9HC16); assay: qHTS for inhibitors of Vif-A3G interactions: Validation (AID 588379)
# Summary of the method: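 HeLa cells stably expressing Vif and A3G-eYFP, 700 cells/well, incubated overnight at 37 deg C, then exposed to compound overnight at 37 deg C. Inhibition of Vif-mediated degradation read as increased yellow fluorescence (Ex 488/Em 500-530) by laser-scanning cytometry.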
# Chain of Galactokinase (Homo sapiens) (P51570 whole entry, looked up): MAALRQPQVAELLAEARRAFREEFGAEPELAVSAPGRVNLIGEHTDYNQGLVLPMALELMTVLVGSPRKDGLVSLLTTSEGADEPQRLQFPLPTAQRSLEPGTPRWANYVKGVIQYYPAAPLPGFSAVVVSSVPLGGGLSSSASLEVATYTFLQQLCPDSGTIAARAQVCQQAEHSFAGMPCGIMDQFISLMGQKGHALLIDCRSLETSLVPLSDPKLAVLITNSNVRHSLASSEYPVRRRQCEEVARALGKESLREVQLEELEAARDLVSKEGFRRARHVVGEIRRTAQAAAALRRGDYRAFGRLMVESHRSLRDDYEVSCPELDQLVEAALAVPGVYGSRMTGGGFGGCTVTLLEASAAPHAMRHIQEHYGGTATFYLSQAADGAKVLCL
# Chain of ATPase family AAA domain-containing protein 5 (Homo sapiens) (Q96QE3 whole entry, looked up, the tested form may be a part): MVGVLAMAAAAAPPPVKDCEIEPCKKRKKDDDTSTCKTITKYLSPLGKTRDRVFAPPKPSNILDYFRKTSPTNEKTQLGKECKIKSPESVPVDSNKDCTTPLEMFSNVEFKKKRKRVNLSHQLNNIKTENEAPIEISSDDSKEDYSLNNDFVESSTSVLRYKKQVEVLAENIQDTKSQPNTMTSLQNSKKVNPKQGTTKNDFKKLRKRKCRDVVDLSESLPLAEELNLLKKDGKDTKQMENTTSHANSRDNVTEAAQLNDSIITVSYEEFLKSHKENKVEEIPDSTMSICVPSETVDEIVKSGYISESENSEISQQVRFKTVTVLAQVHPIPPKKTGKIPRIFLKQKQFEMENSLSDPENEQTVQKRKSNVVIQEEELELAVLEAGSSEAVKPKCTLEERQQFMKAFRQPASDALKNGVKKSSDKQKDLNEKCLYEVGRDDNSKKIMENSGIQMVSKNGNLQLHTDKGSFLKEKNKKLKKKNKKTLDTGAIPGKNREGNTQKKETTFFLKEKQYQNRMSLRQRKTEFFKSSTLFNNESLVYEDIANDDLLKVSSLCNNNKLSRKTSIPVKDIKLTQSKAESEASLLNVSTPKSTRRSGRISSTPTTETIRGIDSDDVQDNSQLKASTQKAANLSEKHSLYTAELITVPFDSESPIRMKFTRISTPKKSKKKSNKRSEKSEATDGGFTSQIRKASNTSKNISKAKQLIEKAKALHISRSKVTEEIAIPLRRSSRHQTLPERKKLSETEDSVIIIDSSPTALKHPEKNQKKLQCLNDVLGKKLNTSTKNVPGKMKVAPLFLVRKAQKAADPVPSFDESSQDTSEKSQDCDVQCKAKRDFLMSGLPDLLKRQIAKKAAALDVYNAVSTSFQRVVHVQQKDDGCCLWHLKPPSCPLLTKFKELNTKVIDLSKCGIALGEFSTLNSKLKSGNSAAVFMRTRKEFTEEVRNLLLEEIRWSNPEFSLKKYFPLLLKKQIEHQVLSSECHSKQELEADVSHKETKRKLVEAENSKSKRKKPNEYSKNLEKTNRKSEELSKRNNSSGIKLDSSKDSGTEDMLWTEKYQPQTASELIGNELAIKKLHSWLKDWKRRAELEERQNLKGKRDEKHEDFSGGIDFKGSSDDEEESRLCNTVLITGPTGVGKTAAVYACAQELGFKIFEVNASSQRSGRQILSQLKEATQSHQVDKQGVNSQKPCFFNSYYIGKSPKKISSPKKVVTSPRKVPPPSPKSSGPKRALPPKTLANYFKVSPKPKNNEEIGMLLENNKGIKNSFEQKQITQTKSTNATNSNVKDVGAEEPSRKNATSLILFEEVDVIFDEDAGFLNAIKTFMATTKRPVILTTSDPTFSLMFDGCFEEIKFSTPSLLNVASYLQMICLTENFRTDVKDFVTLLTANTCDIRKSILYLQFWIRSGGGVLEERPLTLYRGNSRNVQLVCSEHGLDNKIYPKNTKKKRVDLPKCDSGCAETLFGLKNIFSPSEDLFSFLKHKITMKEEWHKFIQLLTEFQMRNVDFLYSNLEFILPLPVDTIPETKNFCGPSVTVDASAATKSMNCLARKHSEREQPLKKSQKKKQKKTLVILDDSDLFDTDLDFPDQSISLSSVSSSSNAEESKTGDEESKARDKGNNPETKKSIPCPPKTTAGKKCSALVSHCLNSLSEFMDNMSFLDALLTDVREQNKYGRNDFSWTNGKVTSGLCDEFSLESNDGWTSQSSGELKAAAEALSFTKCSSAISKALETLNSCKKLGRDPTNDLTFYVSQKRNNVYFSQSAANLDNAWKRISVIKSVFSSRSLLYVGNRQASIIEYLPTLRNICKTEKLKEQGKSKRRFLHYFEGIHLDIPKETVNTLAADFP
# Chain of Ubiquitin carboxyl-terminal hydrolase 1 (Homo sapiens) (O94782 whole entry, looked up): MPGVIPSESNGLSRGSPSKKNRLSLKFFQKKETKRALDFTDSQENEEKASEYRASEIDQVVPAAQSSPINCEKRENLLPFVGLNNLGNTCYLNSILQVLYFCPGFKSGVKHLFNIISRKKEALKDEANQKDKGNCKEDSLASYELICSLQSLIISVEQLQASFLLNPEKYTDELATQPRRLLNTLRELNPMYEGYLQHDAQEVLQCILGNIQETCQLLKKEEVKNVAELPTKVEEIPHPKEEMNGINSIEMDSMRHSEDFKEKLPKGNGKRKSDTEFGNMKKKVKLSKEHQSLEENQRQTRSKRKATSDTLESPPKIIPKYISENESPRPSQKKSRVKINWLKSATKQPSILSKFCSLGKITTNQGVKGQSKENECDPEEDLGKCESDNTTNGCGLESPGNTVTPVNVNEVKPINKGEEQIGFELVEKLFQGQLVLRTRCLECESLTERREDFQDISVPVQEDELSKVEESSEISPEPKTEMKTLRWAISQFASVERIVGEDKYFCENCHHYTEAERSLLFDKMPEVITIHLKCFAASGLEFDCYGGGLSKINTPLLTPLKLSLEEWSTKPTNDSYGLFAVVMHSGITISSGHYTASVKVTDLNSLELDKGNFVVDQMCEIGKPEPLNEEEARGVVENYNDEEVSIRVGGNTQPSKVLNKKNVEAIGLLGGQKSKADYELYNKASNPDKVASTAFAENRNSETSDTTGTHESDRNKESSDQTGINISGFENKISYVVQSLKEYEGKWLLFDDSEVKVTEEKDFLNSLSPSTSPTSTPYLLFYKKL
# Chain of Thyrotropin-releasing hormone receptor (Homo sapiens) (P34981 whole entry, looked up): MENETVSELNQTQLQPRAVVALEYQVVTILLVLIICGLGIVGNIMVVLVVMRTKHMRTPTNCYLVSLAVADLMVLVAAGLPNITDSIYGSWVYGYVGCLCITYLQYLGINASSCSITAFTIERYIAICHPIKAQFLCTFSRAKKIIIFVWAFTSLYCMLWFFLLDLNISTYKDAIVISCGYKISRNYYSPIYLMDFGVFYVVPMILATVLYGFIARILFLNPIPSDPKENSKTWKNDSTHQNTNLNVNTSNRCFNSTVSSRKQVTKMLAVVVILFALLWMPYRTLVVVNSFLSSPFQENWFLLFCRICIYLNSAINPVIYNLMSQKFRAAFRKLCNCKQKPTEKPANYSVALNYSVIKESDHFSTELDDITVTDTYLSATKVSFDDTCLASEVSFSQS
# Chain of DNA dC->dU-editing enzyme APOBEC-3G (Homo sapiens) (Q9HC16 whole entry, looked up): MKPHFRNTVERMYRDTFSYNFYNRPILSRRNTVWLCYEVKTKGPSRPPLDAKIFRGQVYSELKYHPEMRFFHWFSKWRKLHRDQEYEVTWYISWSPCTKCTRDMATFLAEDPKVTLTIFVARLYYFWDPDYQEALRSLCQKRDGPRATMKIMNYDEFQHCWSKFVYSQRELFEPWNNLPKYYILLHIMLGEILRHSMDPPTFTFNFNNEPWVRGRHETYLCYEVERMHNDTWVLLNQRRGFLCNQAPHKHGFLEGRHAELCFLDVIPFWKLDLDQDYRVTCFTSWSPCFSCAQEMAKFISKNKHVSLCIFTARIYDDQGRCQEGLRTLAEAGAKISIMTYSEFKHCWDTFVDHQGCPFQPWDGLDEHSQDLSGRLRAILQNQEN
# Chain of phosphoglycerate mutase (Leishmania major) (Q4Q090 1-553): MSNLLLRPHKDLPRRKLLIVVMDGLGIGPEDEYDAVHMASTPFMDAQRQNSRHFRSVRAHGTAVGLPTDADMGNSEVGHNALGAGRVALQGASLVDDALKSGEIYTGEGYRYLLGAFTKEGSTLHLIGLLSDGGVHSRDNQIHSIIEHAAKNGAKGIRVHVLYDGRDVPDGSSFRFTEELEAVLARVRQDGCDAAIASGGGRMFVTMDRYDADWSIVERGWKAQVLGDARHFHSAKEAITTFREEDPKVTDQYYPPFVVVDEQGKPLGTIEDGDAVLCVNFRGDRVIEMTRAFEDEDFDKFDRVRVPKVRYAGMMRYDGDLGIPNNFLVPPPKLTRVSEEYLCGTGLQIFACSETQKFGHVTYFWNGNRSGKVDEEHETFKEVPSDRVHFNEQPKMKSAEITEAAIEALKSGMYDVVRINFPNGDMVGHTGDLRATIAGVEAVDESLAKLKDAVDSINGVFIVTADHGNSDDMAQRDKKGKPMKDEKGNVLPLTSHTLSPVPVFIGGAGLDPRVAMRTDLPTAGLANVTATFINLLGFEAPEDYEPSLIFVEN
# Chain of Peptidyl-prolyl cis-trans isomerase NIMA-interacting 1 (Homo sapiens) (Q13526 whole entry, looked up): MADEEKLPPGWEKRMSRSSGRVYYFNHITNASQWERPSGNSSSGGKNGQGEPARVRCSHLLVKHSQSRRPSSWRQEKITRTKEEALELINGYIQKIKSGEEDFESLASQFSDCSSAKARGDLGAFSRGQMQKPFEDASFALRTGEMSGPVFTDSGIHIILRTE
# Chain of Phosphoglycerate kinase, glycosomal (Trypanosoma brucei brucei) (P07378 whole entry, looked up): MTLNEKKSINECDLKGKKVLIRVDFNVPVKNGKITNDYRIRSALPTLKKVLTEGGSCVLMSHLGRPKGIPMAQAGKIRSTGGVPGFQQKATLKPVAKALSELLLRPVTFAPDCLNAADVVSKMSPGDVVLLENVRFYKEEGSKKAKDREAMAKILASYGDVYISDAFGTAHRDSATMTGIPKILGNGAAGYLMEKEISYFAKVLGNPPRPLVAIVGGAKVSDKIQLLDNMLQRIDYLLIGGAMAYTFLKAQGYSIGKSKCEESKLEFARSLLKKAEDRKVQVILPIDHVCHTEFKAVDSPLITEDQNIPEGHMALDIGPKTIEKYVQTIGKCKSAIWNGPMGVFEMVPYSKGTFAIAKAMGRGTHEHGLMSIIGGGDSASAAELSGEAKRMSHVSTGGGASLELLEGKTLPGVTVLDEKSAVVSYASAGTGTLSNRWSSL
smiles,measurement,setting,value
NC(N)=N/N=C/c1c(Cl)cccc1Cl,outcome,[1],inactive
CCN(CC)CC(=O)Nc1c(C)cccc1C,outcome,[1],inactive
NC(=O)CN1CCCC1=O,outcome,[2],inactive
same,Potency,[3],inactive
same,activation,[4],-0.312% (inactive)
same,outcome,[5],inactive
same,viability change,[5],-6.84%
same,outcome,[6],inactive
same,outcome,[7],inactive
same,outcome,[8],inactive
same,outcome,[9],inactive
same,outcome,[10],inactive
same,outcome,[11],inactive
same,outcome,[1],inactive
same,outcome,[12],inactive
same,Potency,[13],inactive
CCc1cccc(N(C)C(N)=Nc2cccc3ccccc23)c1,outcome,[1],inactive
Fc1ccc(C(c2ccc(F)cc2)N2CCN(C/C=C/c3ccccc3)CC2)cc1,outcome,[1],inactive
O=C(CCCN1CCC(O)(c2cccc(C(F)(F)F)c2)CC1)c1ccc(F)cc1,outcome,[1],inactive
O=C(O)c1cccnc1Nc1cccc(C(F)(F)F)c1,outcome,[1],inactive
C[C@]12C=CC(=O)C=C1CC[C@H]1[C@@H]3C[C@@H](O)[C@](O)(C(=O)CO)[C@@]3(C)C[C@H](O)[C@@]12F,outcome,[1],inactive
CCCCCN(CCCCC)C(=O)C(CCC(=O)O)NC(=O)c1ccc(Cl)c(Cl)c1 (stereo not given),outcome,[1],inactive
CCNC(=O)N1CCN(CCCC(c2ccc(F)cc2)c2ccc(F)cc2)CC1,outcome,[1],inactive
O=C1N(c2ccccc2)c2ccccc2C1(Cc1ccncc1)Cc1ccncc1,outcome,[1],inactive
C=CCc1ccccc1OCC(O)CNC(C)C (stereo not given),outcome,[1],inactive
CN(C)CCCN1c2ccccc2Sc2ccccc21,outcome,[1],inactive
CCCCCCCCC(=O)NCc1ccc(O)c(OC)c1,outcome,[7],inactive
same,outcome,[8],inactive
same,Potency,[14],inactive
same,Potency,[15],inactive
O=C(O)c1nn(Cc2ccc(Cl)cc2Cl)c2ccccc12,outcome,[2],inactive
same,Potency,[3],inactive
same,activation,[4],0.438% (inactive)
same,outcome,[6],inactive
same,outcome,[7],inactive
same,outcome,[8],inactive
same,outcome,[9],inactive
same,outcome,[10],inactive
same,outcome,[11],inactive
same,outcome,[1],inactive
same,outcome,[12],inactive
same,Potency,[13],inactive
same,outcome,[16],inactive
COC(=O)C1=C(C)NC(C)=C(C(=O)OC)C1c1ccccc1[N+](=O)[O-],Potency,[3],18.3 µM (active)
same,outcome,[1],inactive
same,Potency,[14],inactive
same,Potency,[13],11.2 µM (active)
COc1ccc(C(=O)N2CCCC2=O)cc1,outcome,[2],inactive
same,Potency,[3],inactive
same,activation,[4],0.812% (inactive)
same,outcome,[5],inactive
same,viability change,[5],-4.73%
same,outcome,[7],inactive
same,outcome,[8],inactive
same,outcome,[9],inactive
same,outcome,[10],inactive
same,outcome,[11],inactive
same,outcome,[1],inactive
same,Potency,[14],inactive
same,outcome,[12],inactive
same,Potency,[13],inactive
same,outcome,[16],inactive
Cc1ccc(N(CC2=NCCN2)c2cccc(O)c2)cc1,outcome,[1],inactive
Nc1ccn([C@H]2CC[C@@H](CO)O2)c(=O)n1,outcome,[1],inactive
CN(C)CC[C@@H](c1ccc(Cl)cc1)c1ccccn1,outcome,[1],inactive
CCn1ccnc1CC1COc2ccccc2O1 (stereo not given),outcome,[1],inactive
CN(C)CCC(c1ccccc1)c1ccccn1 (stereo not given),outcome,[1],inactive
O=C(O)CCc1nc(-c2ccccc2)c(-c2ccccc2)o1,outcome,[1],inactive
COC(=O)C1=CCCN(C)C1,outcome,[2],inactive
same,Potency,[3],inactive
same,outcome,[5],inactive
same,viability change,[5],-1.14%
same,outcome,[6],inactive
same,outcome,[7],inactive
same,outcome,[8],inactive
same,outcome,[9],inactive
same,outcome,[10],inactive
same,outcome,[11],inactive
same,outcome,[1],inactive
same,outcome,[12],inactive
same,Potency,[13],inactive
C(=C\c1ccccc1)/CN1CCN(C(c2ccccc2)c2ccccc2)CC1,outcome,[1],inactive
COC(=O)[C@@H](N)Cc1ccc(O)c(O)c1,outcome,[1],inactive
Cc1ccc(C(=O)Nc2ccc(S(=O)(=O)O)c3cc(S(=O)(=O)O)cc(S(=O)(=O)O)c23)cc1NC(=O)c1cccc(NC(=O)Nc2cccc(C(=O)Nc3cc(C(=O)Nc4ccc(S(=O)(=O)O)c5cc(S(=O)(=O)O)cc(S(=O)(=O)O)c45)ccc3C)c2)c1,outcome,[1],inactive
c1ccc2nc(N3CCNCC3)ccc2c1,activation,[4],-0.562% (inactive)
same,outcome,[7],inactive
same,outcome,[8],inactive
same,outcome,[16],inactive
CC(C)NCC(O)COc1ccc(COCCOC(C)C)cc1 (stereo not given),outcome,[1],inactive
CN(C)CCN(Cc1cccs1)c1ccccn1,outcome,[1],inactive
O=C(c1ccc(F)cc1)C1CCN(CCn2c(=O)[nH]c3ccccc3c2=O)CC1,outcome,[1],inactive
OCCN1CCN(CCCN2c3ccccc3C=Cc3ccccc32)CC1,outcome,[1],inactive
CC[C@H]1CN2CCc3cc(OC)c(OC)cc3[C@@H]2C[C@@H]1C[C@H]1NCCc2cc(OC)c(OC)cc21,outcome,[2],inactive
same,Potency,[3],0.259 µM (active)
same,outcome,[1],inactive
same,Potency,[14],inactive
same,Potency,[13],0.282 µM (active)
COc1ccc(CCN(C)CCCC(C#N)(c2cc(OC)c(OC)c(OC)c2)C(C)C)cc1OC (stereo not given),outcome,[1],inactive
OC(CN1CCC(Cc2ccc(F)cc2)CC1)c1ccc(Cl)cc1 (stereo not given),outcome,[1],inactive
CCN(CC)CCCC(C)Nc1c2ccc(Cl)cc2nc2ccc(OC)cc12 (stereo not given),outcome,[1],inactive
CC(N)C(=O)OC(C)(C)Cc1ccc(Cl)cc1 (stereo not given),outcome,[7],inactive
same,outcome,[8],inactive
same,outcome,[1],inactive
CN(C(=O)CCCOc1ccc2[nH]c(=O)ccc2c1)C1CCCCC1,outcome,[1],inactive
NC(N)=NC(=O)c1nc(Cl)c(N)nc1N,Potency,[15],inactive
